CYP2C19 inhib: inhibitors of human CYP2C19; P33261; CYP2C19 Supersomes, luciferin-H EGE luminescence, 30 min; inhibition, % at 5 µM; 96,000 tested, 21% active;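 active = CYP2C19 inhibition above a set limit at 5 µM in the primary screen, cut at about 50% in these data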
CYP2C19 activ: activators of human cytochrome P450 2C19; recombinant CYP2C19, luciferin-H EGE luminescence; hits give high values; 0 = fully inhibited enzyme, 1 = untreated enzyme; activation factor at 5 µM; 96,000 tested, under 10 active; P33261;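 active = activation factor of at least 2 at 5 µM in the primary screen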
Cav3 T inh: blocks human Cav3.2 T-type calcium channel. Cav3.2-expressing cells, Fluo-4 calcium fluorescence FDSS; hits give low values. B-score at 10 µM. 100,000 tested, 4% active. AID 449739;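 active = single-dose well whose peak fluorescence ratio is a statistical outlier from its plate by either plate-standardised score or position-corrected B-score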
CYP2C9 activ: CYP2C9 (human) activation; P11712; recombinant CYP2C9, luciferin-H conversion, luminescence; hits give high values; factor 1 = untreated enzyme, 0 = blocked; activation factor at 5 µM; 96,000 tested, 1.4% active; AID 1024;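 active = activation factor of 2 or more for CYP2C9 at a 5 µM dose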
Target sequence (P11712 whole entry, looked up): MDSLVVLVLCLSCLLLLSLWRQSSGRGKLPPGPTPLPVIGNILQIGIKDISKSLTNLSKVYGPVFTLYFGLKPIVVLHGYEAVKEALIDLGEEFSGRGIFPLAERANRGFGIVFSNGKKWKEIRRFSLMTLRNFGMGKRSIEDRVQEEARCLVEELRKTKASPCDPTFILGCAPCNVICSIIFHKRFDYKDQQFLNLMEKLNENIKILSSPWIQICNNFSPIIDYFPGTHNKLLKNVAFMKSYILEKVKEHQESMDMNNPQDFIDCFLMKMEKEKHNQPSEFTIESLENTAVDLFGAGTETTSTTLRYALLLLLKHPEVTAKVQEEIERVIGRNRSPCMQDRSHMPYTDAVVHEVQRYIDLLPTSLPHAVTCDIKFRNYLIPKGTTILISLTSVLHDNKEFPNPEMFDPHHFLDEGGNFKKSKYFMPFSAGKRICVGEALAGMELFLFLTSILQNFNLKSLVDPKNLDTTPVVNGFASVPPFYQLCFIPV
CYP2C9 inhib: human CYP2C9 inhibition; P11712; CYP2C9 Supersomes, luciferin-H conversion, luminescence; inhibition, % at 5 µM; 96,000 tested, 20% active; AID 777;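 active = blocking of liver enzyme CYP2C9 beyond about 50% at 5 µM, limit read from the data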
Large screens that a line does not name were inactive. Only some compounds are listed: those with a hit (about 27% of all), similar ones and a draw of the others.

CCCc1cc(=O)[nH]c(SCC(=O)CSc2nc(CCC)cc(=O)[nH]2)n1	CYP2C9 inhib 70
COC(=O)CC1COc2ccccc2N1C(=O)c1ccc(Cl)cc1 (stereo unspecified)	none
Cc1noc(C)c1S(=O)(=O)Nc1ccc(C(=O)NCc2ccccc2)cc1	none
COc1cccc(C(=O)NC(=S)Nc2ccc3c4c(cccc24)CC3)c1	CYP2C9 activ 2
Oc1cc2ccccc2cc1-c1n[nH]c(=S)o1	CYP2C9 inhib 68
Cc1cccc2c1NC(=O)C2(c1ccc(O)cc1)c1ccc(O)cc1	CYP2C19 inhib 60.4, Cav3 T inh -5.15, CYP2C9 inhib 78.6
COc1cccc(NS(=O)(=O)c2cc(C)ccc2OC)c1	CYP2C19 inhib 69, CYP2C9 inhib 52
Cc1ccc(-c2nnn(CC(=O)N(Cc3ccccc3)C(C(=O)NC3CCCC3)c3ccncc3)n2)o1 (stereo unspecified)	CYP2C9 inhib 55.4
Cc1nc(N)sc1N=Nc1ccc(F)cc1	none
CC(C)CCNC(=O)COC(=O)c1ccc(Br)o1	none
CCC(C)[C@H](N)c1nnc(SCc2cccc(F)c2)o1 (stereo partly specified)	CYP2C19 inhib 61.5
CSc1ccc(C2Nc3ccccc3-c3cc(C)nn32)cc1 (stereo unspecified)	CYP2C19 inhib 50
COc1ccc(/C=N/NC(=O)C2CCN(c3ncc(C(F)(F)F)cc3Cl)CC2)cc1	none
CCOC(=O)C1=C(C)OC(N)=C(C#N)C1c1ccc(C)o1 (stereo unspecified)	CYP2C19 inhib 97.6, CYP2C9 inhib 57.5
CCCCN(C)S(=O)(=O)c1ccc(C(=O)Nc2nnc(CSC)o2)cc1	CYP2C9 inhib 85.0
CC1CCCCN1CC(=O)Nc1sc2c(c1C#N)CCC2 (stereo unspecified)	CYP2C19 inhib 50.9, CYP2C9 inhib 61.1
COc1ccc2nc(C)cc(SCC(=O)N/N=C/c3cccc4ccccc34)c2c1	CYP2C9 inhib 54
O=C(c1c(F)cccc1F)N(Cc1ccccn1)C1CC1	none
CCN(CC)CCNC(=O)c1ccccc1C(=O)c1ncc[nH]1	none
COc1ccc(CNC(=O)CN2C(=O)C(C)N(c3ccc(C)cc3)C2=O)cc1 (stereo unspecified)	CYP2C19 inhib 94, CYP2C9 inhib 78 (no result: Cav3 T inh)
Cc1ccc(C)c(NC(=O)CSc2nnc(CSc3nc(C)cc(C)n3)n2Cc2ccco2)c1	CYP2C9 inhib 51
O=C1CCCCCN1C(=O)c1cccc(C(=O)N2CCCCCC2=O)c1	none
O=C(Nn1c(=O)[nH]c2ccccc2c1=O)c1ccco1	none
Cc1ccccc1-n1nnnc1SC1CCOC1=O (stereo unspecified)	CYP2C19 inhib 59, CYP2C9 activ 2.2
COc1ccc(NC(=S)NCCCn2ccnc2)cc1	none (no result: CYP2C19 inhib, CYP2C19 activ, CYP2C9 activ, CYP2C9 inhib)
CC1(C)NC(=O)NC2(C)NC(=O)NC(C)(C)C12 (stereo unspecified)	none
CC(C)(C)c1ccc(S(=O)(=O)N2CCCCC2C(=O)NCc2ccccn2)cc1 (stereo unspecified)	CYP2C19 inhib 63
Cc1nnsc1C(=O)NC(C)C12CC3CC(CC(C3)C1)C2 (stereo unspecified)	CYP2C19 inhib 52
COc1ccc(/C=C(/NC(C)=O)C(=O)O)cc1	none (no result: Cav3 T inh)
CC(C)COc1ccccc1C(=O)NC(CO)C(=O)O (stereo unspecified)	none
COc1ccc(NC(=O)C2CCCN2S(=O)(=O)c2ccc(F)cc2)cc1 (stereo unspecified)	CYP2C19 inhib 64, CYP2C9 inhib 93
CCOc1ccc2nc(NC(=O)CSc3nnnn3C3CCCCC3)sc2c1	none
CCN(CC)CCNC(=O)C1CCC(=O)N1CCc1ccccc1 (stereo unspecified)	none
COc1ccc(-c2oc(NC(=O)CCl)c(C#N)c2-c2ccc(OC)cc2)cc1	CYP2C19 inhib 54, CYP2C9 inhib 96
O=C(N1CCC(O)(c2cccnc2)CC1)C12CC3CC(CC(C3)C1)C2	none
Cc1nnc(SCCC(=O)Nc2nc(-c3ccccc3)ns2)s1	CYP2C19 inhib 53, Cav3 T inh -5
COc1ccc(Br)cc1C(=O)Nc1cccc(-c2nnc(-c3ccco3)o2)c1	none (no result: CYP2C19 inhib, CYP2C19 activ, CYP2C9 activ, CYP2C9 inhib)
O=C(NCC1COc2ccccc2O1)c1cc2ccccc2o1 (stereo unspecified)	none (no result: CYP2C19 inhib, CYP2C19 activ, CYP2C9 activ, CYP2C9 inhib)
CC(=O)Nc1cnn(Cc2ccc(Br)cc2)c1	CYP2C19 inhib 66.4
CC(C)Cc1cc(C(=O)Nc2cc(Cl)ccc2Cl)no1	CYP2C9 activ 2.6 (no result: Cav3 T inh)
Cc1cc2ccccc2c(=O)n1CC(=O)Nc1ccc2c(c1)OCCO2	CYP2C19 inhib 56, CYP2C9 inhib 63
Cc1cc(C)n(-c2nncn2/N=C/c2ccccc2F)n1	none
Cc1cc(=O)[nH]c(SCc2nc3ccccc3s2)n1	none (no result: Cav3 T inh)
COc1ccc(C(=O)Nc2sc3c(c2C(=O)NCc2ccco2)CCCC3)cc1OC	CYP2C19 inhib 51, CYP2C9 inhib 86
Clc1ccc2c(NCc3ccccn3)ncnc2c1	CYP2C19 inhib 62
COc1ccc(-c2nnc(NC(=O)C(C)C)o2)cc1	none (no result: Cav3 T inh)
